Experimental data reported in the OligoGym collection.

Biological target: FCHSD2
Experiment: pooled miR-30 sensor sort-seq; sequence = guide strand
Settings: shRNA
Further: reference of the scale not given here.

Sequence	sensor-assay potency score (higher = more potent)
TATCTTCAAACTCTTCGCCTTC	-0.452
TTTTCTTGCAAAAACAGCTGAA	-0.0894
TTTAAGCTTCTCACTGTCCTTG	0.228
TTCTGTTCTAGCTCTGCTCGGC	-0.12
TGCTTTAGCAGGTCCAACCGGG	-0.504
TAGCTTTGGAATTACACTCAGA	-0.799
TAACTTTACACTTGCCTTCTGT	-0.129
TTCGGTATCTGCATTAAGCGAG	0.0519
TTTAGCTAAATCTTTCACTGTC	1.33
TTTCTGATTCTAACTGTCGGCT	-0.5
TAGGAATAAACAACTTTGCAGG	-0.656
TTATCTTCAAACTCTTCGCCTT	-0.0794

Biological target: FCRL4
Experiment: as above
Settings: shRNA

Sequence	sensor-assay potency score (higher = more potent)
TTGCATAGAACTGAAATCCATT	-0.778
TTATCCTCTAGAAGTGTCCTGG	0.145
TTATTTTGAAATTTGATCTAAA	-0.106
TTCTCTGTTGCATAGAACTGAA	-0.545
TATTTGAACTTGCTTGTGGGAT	-0.378
TTATTTGAACTTGCTTGTGGGA	-0.64
TGTTATTTGAACTTGCTTGTGG	0.392
TAGGCTGAGAGTCTGTAGCTTT	0.173
TACATCAACATACAACGACTGA	-0.697
TAGAACTGAAATCCATTGCAAG	-0.914
TAGACAACTGAGACATCCTTAT	-0.682
TAGAGCTGATCTTTCCAGCTGA	0.365

Biological target: FER1L6
Experiment: as above
Settings: shRNA

Sequence	sensor-assay potency score (higher = more potent)
TTGCTTGCACAGACCAACCAGC	-0.415
TTCTTCTGCTGTAACTAGGTGG	-0.362
TAGCGAATCTGAAATATCGTGC	0.395
TTAGTCAACAGTTTTGATCTTC	0.643
TTTTCTGGTACAATCTCCGGGG	0.181
TTGACTATCTTTCGCAGCCTTG	-0.891
TAAAATGACATCTTCAGTGTTC	0.481
TTTGTCTCCATCCTGTTCGTTG	-0.562
TTCTTCTATACTTTCTTCCAGG	-0.684
TAACTTTTTCTTCTGCTGCTGA	0.239
TAGAGTCTCACATAGAATCTGG	-0.448
TTTTTCTGGTACAATCTCCGGG	0.00268

Biological target: FEZ1
Experiment: as above
Settings: shRNA

Sequence	sensor-assay potency score (higher = more potent)
TTGCTCAGTGACCTCCTGCAGC	-0.806
TTTAAATACATGTCGGAGGTTA	0.312
TAGTCTTAAGAGTATAAGCTGT	-0.799
